In the supplement of paper PMC11219838:

System: Caenorhabditis elegans dauer (daf-2(e1370))
Test: proportion of mobile C. elegans dauer larvae relative to DMSO control (fraction of DMSO control); higher = more viable, less nematicidal, active = 0.63 or less; extreme values may be limits of the assay
Conditions: 60 µM; 5 days; temperature: 20 °C
Protocol: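 DODA library (846 commercial 1,3,4- and 1,2,4-oxadiazole compounds plus commercial nematicide controls) screened at a single dose of 60 µM (0.6% DMSO) in 96-well plates, two biological replicates. Read-outs: C. elegans N2 L1 survival/reproduction score at day 6, 20 °C (0: 0-10 worms, 1: 11-20, 2: 21-50, 3: >50, 4: overgrown/starved). C. elegans daf-2 dauer, D. dipsaci and M. hapla J2 mobility at day 5, 20 °C, and P. penetrans mobility at day 5, 20 °C, each relative to DMSO controls. M. hapla egg hatching at day 12, 25 °C, relative to the mean of 8 DMSO wells on the same plate.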

Question: `CCn1c(SCc2nc(-c3ccccc3)no2)nc2ccccc21` was tested. Which “proportion of mobile C. elegans dauer larvae” value (“proportion” below) did it give?
Answer: Its value is 1 (inactive).

Question: `Cc1ccc(CSc2nnc(-c3ccncc3)o2)cc1` was tested. Which “proportion” value did it give?
Answer: The value was 1 (inactive).

Question: Which “proportion” value does the source give for `O=C(Nc1cccc(-c2noc(-c3cccnc3)n2)c1)c1cccs1` here?
Answer: Its value is 1 (inactive).

Question: With `CC(C)(C)c1ccc(-c2nnc(SCC(=O)c3ccc(F)cc3)o2)cc1` as the compound, how does the “proportion” value read?
Answer: Its value is 1 (inactive).

Question: Which “proportion” value does the source give for `Cc1ccc(-c2nnc(SCC(=O)NCCc3ccccc3)o2)cc1` here?
Answer: The value was 1 (inactive).

Question: Which “proportion” value does the source give for `Cc1cccc(NC(=O)CSc2nnc(-c3ccncc3)o2)c1C` here?
Answer: Its value is 1 (inactive).

Question: Which “proportion” value does the source give for `CCOc1ccccc1-c1nc(-c2ccc(Br)cc2)no1` here?
Answer: Its value is 1 (inactive).

Question: Which “proportion” value does the source give for `CCOc1cc(-c2nc(-c3ccc(C)nc3OCC)no2)cc(OCC)c1OCC` here?
Answer: Its value is 1 (inactive).

Question: How did the “proportion” value turn out when `Cc1ccc(-c2noc(COc3ccc(Cl)cc3)n2)cc1` was run?
Answer: The value was 1 (inactive).

Question: `COc1ccccc1-c1nnc(SCC(=O)Nc2ccc(Br)cn2)o1` was tested. Which “proportion” value did it give?
Answer: The value was 1 (inactive).

Question: With `Clc1cccc(OCc2nc(-c3ccncc3)no2)c1` as the compound, how does the “proportion” value read?
Answer: Its value is 1 (inactive).

Question: `COc1ccc(-c2nnc(SCC(=O)N(C)c3ccccc3)o2)cc1` was tested. Which “proportion” value did it give?
Answer: Its value is 1 (inactive).

Question: Which “proportion” value does the source give for `O=C(CSc1nnc(-c2ccccc2)o1)N1CCc2ccccc21` here?
Answer: Its value is 1 (inactive).

Question: How did the “proportion” value turn out when `COc1cccc(-c2noc(-c3cccc(F)c3)n2)c1` was run?
Answer: The value was 1 (inactive).

Question: How did the “proportion” value turn out when `Cc1ccc(-c2nc(-c3ccc(C(F)(F)F)cc3)no2)cc1` was run?
Answer: Its value is 0.5 (active).

Question: How did the “proportion” value turn out when `Cc1ccccc1-c1noc(-c2ccccc2OCC(N)=O)n1` was run?
Answer: Its value is 1 (inactive).

Question: Which “proportion” value does the source give for `COc1ccc(-c2noc(-c3ccc(Cl)cc3)n2)cc1` here?
Answer: The value was 0.778 (inactive).

Question: Which “proportion” value does the source give for `COc1ccc(-c2noc(COc3ccc(C4CCCCC4)cc3)n2)cc1` here?
Answer: Its value is 1 (inactive).

Question: `Cc1ccc(C(=O)Nc2ccccc2-c2nc(-c3ccncc3)no2)cc1C` was tested. Which “proportion” value did it give?
Answer: Its value is 1 (inactive).

Question: Which “proportion” value does the source give for `O=C(CSc1nnc(-c2ccc(Cl)cc2)o1)NC1CCCCC1` here?
Answer: Its value is 1 (inactive).

Question: `Cc1csc(NC(=O)CSc2nnc(-c3ccccc3Cl)o2)n1` was tested. Which “proportion” value did it give?
Answer: Its value is 1 (inactive).

Question: Which “proportion” value does the source give for `COc1nc(C)ccc1-c1noc(-c2ccc(C)cc2)n1` here?
Answer: The value was 1 (inactive).

Question: How did the “proportion” value turn out when `COc1cccc(-c2noc(CSc3ccccc3)n2)c1` was run?
Answer: Its value is 1 (inactive).

Question: For `COc1ccc(-c2noc(COc3ccc(C)c(C)c3)n2)cc1`, which “proportion” value is on record?
Answer: The value was 1 (inactive).

Question: Which “proportion” value does the source give for `Cc1cc(NC(=O)CSc2nnc(-c3ccc(Cl)cc3Cl)o2)no1` here?
Answer: The value was 1 (inactive).

Question: Which “proportion” value does the source give for `COc1ccc(-c2noc(COc3ccc(Br)c(C)c3)n2)cc1` here?
Answer: Its value is 1 (inactive).

Question: Which “proportion” value does the source give for `O=C(Nc1ccccc1-c1nc(-c2cccnc2)no1)c1cccs1` here?
Answer: Its value is 1 (inactive).

Question: With `Cc1ccccc1-c1noc(-c2cccc(Br)c2)n1` as the compound, how does the “proportion” value read?
Answer: Its value is 1 (inactive).

Question: For `CCC(=O)Nc1ccccc1-c1nc(-c2ccncc2)no1`, which “proportion” value is on record?
Answer: The value was 1 (inactive).

Question: Which “proportion” value does the source give for `O=C(CSc1nnc(-c2ccc(Cl)cc2)o1)NC1CC2CCC1C2` (stereo not given) here?
Answer: Its value is 1 (inactive).

Question: For `COc1cccc(-c2noc(-c3ccccc3C)n2)c1`, which “proportion” value is on record?
Answer: Its value is 1 (inactive).

Question: With `O=C(CSc1nnc(-c2ccco2)o1)Nc1ccccc1F` as the compound, how does the “proportion” value read?
Answer: Its value is 1 (inactive).

Question: For `O=C(CSc1nnc(-c2cccc(Br)c2)o1)c1ccc2c(c1)CCCC2`, which “proportion” value is on record?
Answer: Its value is 1 (inactive).

Question: Which “proportion” value does the source give for `Cc1ccc(OC(C)c2nc(-c3ccncc3)no2)cc1C` (stereo not given) here?
Answer: The value was 1 (inactive).

Question: `Clc1ccc(CSc2nnc(-c3ccccc3Cl)o2)cc1` was tested. Which “proportion” value did it give?
Answer: Its value is 1 (inactive).

Question: For `COc1ccc(-c2noc(C3CCCCC3)n2)cc1`, which “proportion” value is on record?
Answer: The value was 0.779 (inactive).

Question: How did the “proportion” value turn out when `Cc1ccc(NC(=O)CSc2nnc(-c3ccccc3)o2)cc1C` was run?
Answer: The value was 1 (inactive).

Question: With `Cc1ccc(-c2noc(COc3ccc(C)cc3C)n2)cc1` as the compound, how does the “proportion” value read?
Answer: The value was 1 (inactive).

Question: With `COc1ccc(-c2nnc(SCC(=O)N3CC(C)CC(C)C3)o2)cc1` (stereo not given) as the compound, how does the “proportion” value read?
Answer: Its value is 1 (inactive).

Question: Which “proportion” value does the source give for `CCOc1ccccc1-c1nnc(SCC(=O)N2CCC(C)CC2)o1` here?
Answer: Its value is 1 (inactive).
